# Screens: PubChem, Broad Institute
# Sampled rows, rich in hits. Any-hit rate of the full collection: about 3.2%.
# DENV2 CPE rescue: inhibitors of DENV2 cytopathic effect, primary screen, cell-based, plate reader, single concentration; CPE inhibition, % at 9.99 µM; AID 651640, 2012; DENV2-infected cells, cytopathic effect rescue; 350,000 tested, 1.7% active; in the data active = CPE inhibition above about 20%, passing the limit was not always enough; inconclusive = no clear call, values can overlap the other calls; tested in BHK-21 cells;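 also: 0% = median of neutral control wells and 100% = median of positive control wells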
# PGC1a acetyl inh: inhibitors of PGC1a acetylation signal, primary screen, cell-based, U2OS, AlphaScreen, inhibitor mode; AlphaScreen anti-acetyl-lysine; with virally co-expressed GCN5 acetyltransferase; inhibition, % at 15.6 µM; 350,000 tested, 0.17% active;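 active = every replicate shows inhibition of at least 40%; inconclusive = mean inhibition at least 40% but some replicate below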;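 also: 0% = neutral control wells and 100% = positive control wells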
# CaV13 FRET inh: Disruptors of the CACNA1D IQ motif to Ca2+-dependent inactivation inhibitor domain association, primary screening, Förster resonance energy transfer in intact living … | AID 743397 | HEK cells, CFP/YFP FRET ICDI-IQ, plate reader, 10 min; percent FRET-ratio fall versus neutral wells | inhibition, % at 12.3 µM | 340,000 tested, 0.098% active;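 active = mean replicate inhibition of at least 30% and at least 1% of replicates passing that level; inconclusive = only one of the two criteria is met; inactive = neither criterion is met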;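 also: 0% = median of the neutral control wells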
# INS-1E GSIS act: GLuc luminescence reporter in INS-1E cells, primary screen for activators of glucose-dependent secretion of insulin; INS-1E GLuc reporter insulin secretion, 2-3 h; activation, % at 16.6 µM; 370,000 tested, 0.61% active;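 active = lowest replicate activation of at least 40%, so every replicate reaches that level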;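 also: 0% = median of neutral control wells and 100% = median of IBMX positive control wells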
# ERAP1 HTS inh: human ERAP1 aminopeptidase inhibitors, primary screen, biochemical, single point, plate reader; Endoplasmic reticulum aminopeptidase 1 (Homo sapiens), Q9NZ08; recombinant ERAP1, Leu-AMC fluorescence, 60 min; inhibition, % at 10.7 µM; 340,000 tested, 0.15% active;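 active = mean replicate inhibition of at least 30%, or all replicates individually reaching that 30% level; inactive = mean below 30% and not every replicate reaching it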;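 also: 0% = neutral control wells and 100% = L-leucinethiol positive control wells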
# Ecoli rRNA inh: reduced GFP signal of wild-type E. coli, primary screen, bacterial rRNA inhibitor project, GFP/RFP fluorescence, OD600, single point; E. coli WT GFP vs humanized-ribosome RFP mutants, 24 h; hits give low values; DMSO median 0, no signal -100; GFP signal change (wild-type ribosome), % (concentration not given with the values); 350,000 tested, 1.6% active; AID 720706, 2013;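 active = significant combined selectivity score with lowered wild-type GFP, culture density cut under 30%, mutant RFP and density less affected; inactive = any of these conditions unmet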
# * = called active by the depositor; u = inconclusive; x = no result given; ! = not confirmed by another sample.
SMILES,DENV2 CPE rescue,PGC1a acetyl inh,CaV13 FRET inh,INS-1E GSIS act,ERAP1 HTS inh,Ecoli rRNA inh
Oc1ccc(Cl)cc1C1=NCCNC(C(F)(F)C(F)F)=C1,x,11.9,-6.6,22.6,8.4,-22.1*
CCC(=O)N1C[C@H](O)COC[C@H]2O[C@@H](CC(=O)NCc3cc(F)cc(F)c3)CC[C@@H]21,u,10.1,x,0.5,0.7,2.4
COc1ccc2c3c([nH]c2c1)[C@H](CO)N(C)CC31CN(C(=O)Nc2c(C)noc2C)C1,x,x,x,7.0,x,3.6
CC1=C(C(=O)OCc2ccccc2)C(c2cccnc2)c2c(n(C)c(=O)n(C)c2=O)N1 (stereo not given),-3.2,-7.0,-10.1,42.5*!,-3.7,-16.6*!
COc1ccc2cc(C(=O)C3CCCN(C(=O)C4=NN(C)C(=O)CC4)C3)ccc2c1 (stereo not given),-4.2,-0.5,-5.3,-5.1,2.2,-25.6*
C[C@H]1CN([C@@H](C)CO)C(=O)Cc2cc(NC(=O)Nc3cccc4ccccc34)ccc2O[C@H]1CN(C)Cc1ccc(C(F)(F)F)cc1,33.5*,-3.6,x,-0.6,1.0,0.3
Cc1cc(C)n2c(Nc3ccc4c(c3)OCCO4)c(-c3cc4ccccc4o3)nc2n1,1.1,x,-5.4,30.5,0.0,-1.6
N#Cc1cccc(-c2ccc3c(c2)[C@H]2[C@H](CCN2S(=O)(=O)c2ccc(F)cc2)[C@H](CO)N3)c1,u,10.7,x,8.1,0.1,-8.2
Cc1nnc2n1N=CC=C(C(C)(C)C)S2,x,6.0,-5.5,x,x,x
COc1ccc2c3c([nH]c2c1)[C@@H](CO)N(S(C)(=O)=O)CC31CCN(CC2CC2)CC1,-8.2,x,x,8.0,1.2,2.9
CCn1c(C)c2c([n+]1CC)CC(C)(C)CC2=O,x,0.4,-8.4,11.7,109.4*,12.8
COc1ccc(CNC(=O)C[C@@H]2C[C@@H]3c4cc(NC(=O)CC5CC5)ccc4O[C@@H]3[C@@H](CO)O2)cc1,-0.4,7.1,x,0.0,x,0.6
Cc1ccc(S(=O)(=O)N(C)C[C@@H]2OCCCC[C@H](C)Oc3ccc(NS(=O)(=O)c4c(C)noc4C)cc3C(=O)N([C@H](C)CO)C[C@@H]2C)cc1,89.5*,-16.7,x,4.4,-1.8,-0.6
O=C(c1ccccc1)N1CC(=O)N2[C@@H](CO)[C@H](c3ccc(C4=CCCC4)cc3)[C@@H]2C1,11.7,2.8,x,4.7,x,1.8
C[C@H]1CN([C@@H](C)CO)C(=O)c2cccc(NC(=O)Nc3ccc(F)cc3)c2O[C@@H]1CN(C)C(=O)NC1CCCCC1,13.9,4.3,x,-2.2,0.6,-1.3
O=C(NC1CCCC1)[C@H]1[C@H](CO)[C@H]2Cn3c(ccc(C4=CCCCC4)c3=O)[C@@H]1N2CC1CC1,2.5,x,x,-3.1,1.2,-3.0
COc1cc2c(cc1OC)-c1cc(Nc3ccccc3Br)nc(=O)n1CC2,13.2,-2.6,-17.1,72.7*,-0.1,-17.6
C=CCn1c(SCC(=O)N2CCN(C(=O)OCC)CC2)nc2c([nH]c3ccccc32)c1=O,18.5,x,-11.2,43.2*,3.2,x
CC1CC(C)CN(C(=S)SCc2nc(N)nc(Nc3ccccc3)n2)C1 (stereo not given),4.0,x,-5.2,-24.0,-0.4,-21.6*
CC(C)NC(=O)N(C)C[C@H]1Oc2ncc(C#Cc3ccncc3)cc2C(=O)N([C@H](C)CO)C[C@H]1C,16.7,-17.0,x,5.9,0.3,10.1
O=C(NC1CCCC1)[C@@H]1[C@@H](CO)[C@@H]2Cn3c(ccc(-c4ccccc4)c3=O)[C@H]1N2,-2.4,-1.9,x,3.2,2.2,1.1
O=C(c1ccccc1)N1CC(=O)N2[C@H](CO)[C@H](c3ccc(C#CCC4CCCC4)cc3)[C@@H]2C1,20.9*,-2.3,x,6.5,-0.2,-4.3
Cc1ccc(S(=O)(=O)N(C)CC(=O)NCCCc2ccccc2)cc1,1.6,-17.0,-6.3,-23.5,1.0,-24.2*
N#Cc1c(Cl)cccc1Oc1ccc(S(=O)(=O)Nc2ccccc2)cc1,-12.7,-2.7,-4.3,-40.5,-0.3,-28.5*
COc1ccc(-n2c(-c3ccc(Cl)cc3)c[nH]c2=S)cc1,-0.4,10.6,-15.2,200.3*,3.6,3.0
SMILES,DENV2 CPE rescue,PGC1a acetyl inh,CaV13 FRET inh,INS-1E GSIS act,ERAP1 HTS inh,Ecoli rRNA inh
O=C(C[C@H]1CC[C@@H]2[C@H](COC[C@H](O)CN2C(=O)Cc2ccccc2)O1)NC1CCCC1,88.5*,29.4,x,0.0,0.5,-0.7
C[C@H](CO)N1C[C@H](C)[C@H](CN(C)C(=O)CC2CC2)Oc2cc(C#CC3CC3)ccc2S1(=O)=O,1.1,-44.7,x,6.3,-2.1,-2.2
C[C@@H]1CN([C@@H](C)CO)C(=O)Cc2cc(NS(=O)(=O)c3ccc(F)cc3)ccc2O[C@@H]1CN(C)C(=O)Nc1ccccc1,-1.1,-4.7,x,11.1,0.7,1.1
CCC(=O)N1[C@H](CO)[C@H](c2ccccc2)C12CN(Cc1nccs1)C2,-14.1,8.5,x,11.8,0.2,-1.2
COc1ccc(CNS(=O)(=O)c2cc(-c3cc(C)no3)ccc2C)cc1OC,-0.4,-5.7,-4.1,11.7,-7.3,-1.4
CCCNC(=O)Nc1ccc2c(c1)OC[C@H](C)N(CC1CCCC1)C[C@@H](C)[C@H](OC)CN(C)C2=O,-5.9,15.4,x,-20.4,-2.0,-4.4
C=CCN1C(=S)CC(c2ccccc2)=Nc2ccccc21,u,x,63.5*,-2.3,1.5,-21.8
CO[C@H]1CN(C)C(=O)c2ccc(NC(=O)Nc3c(C)noc3C)cc2OC[C@@H](C)N(CC2CC2)C[C@@H]1C,17.8,9.0,x,14.8,0.6,5.0
CCC(C)N=Cc1c(Nc2ccccc2)nc2c(C)cccn2c1=O (stereo not given),-4.9,4.2,-15.5,5.2,x,18.2
